PubChem BioAssay (EPA / NIEHS)
Values joined by “and” are separate entries in the source; they are usually repeats but may differ in a detail not shown here. Identical values can stand only once. Results filed as inconclusive are left out. Some structures have more than one record in an assay (separate samples or runs), and their calls can disagree. Active and inactive are the calls of the source. Rule for the calls, unless noted: active = hit-call score of the fitted dose curve at least 0.9, where 1 is the maximum; inconclusive = response in the unintended direction; inactive = score below 0.9.

Experiments:
[1] = target: Cellular tumor antigen p53 (Homo sapiens) (UniProt P04637); assay: TOX21_p53_BLA_p2_ratio: Tox21 HCT-116 p53 Agonism Beta-lactamase Assay, Ratio, Phase 2 (AID 2283592)
Chain of Cellular tumor antigen p53 (Homo sapiens) (P04637 whole entry, looked up): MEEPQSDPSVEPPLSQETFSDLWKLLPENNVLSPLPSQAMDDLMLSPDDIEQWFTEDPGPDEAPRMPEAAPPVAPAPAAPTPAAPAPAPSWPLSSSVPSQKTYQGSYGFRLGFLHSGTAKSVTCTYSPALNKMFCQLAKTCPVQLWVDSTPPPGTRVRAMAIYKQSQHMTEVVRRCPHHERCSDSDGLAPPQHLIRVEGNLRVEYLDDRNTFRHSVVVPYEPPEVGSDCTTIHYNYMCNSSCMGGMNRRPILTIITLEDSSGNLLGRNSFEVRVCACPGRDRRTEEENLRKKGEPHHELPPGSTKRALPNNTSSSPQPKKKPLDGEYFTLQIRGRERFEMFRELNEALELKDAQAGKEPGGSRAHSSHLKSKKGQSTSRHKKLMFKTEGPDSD
How it was run: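 HCT116 cells carrying a p53-responsive beta-lactamase reporter were plated, incubated 5 h at 37C, then dosed with compounds in DMSO (217-fold dilution) for 16 h. CCF4-AM substrate was added for 2 h at room temperature; the 460/530 nm emission ratio gave gain-of-signal activity relative to DMSO.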

[2] = TOX21_p53_BLA_p3_viability: Viability Assessment in the Tox21 HCT-116 p53 Agonism Beta-lactamase Assay, Phase 3 (AID 2283593);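 note: cells exposed to compound for 16 h before reading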
How it was run: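 HCT-116 cells (4000/well) rested 5 h at 37C, then got DMSO compounds by pin tool (217-fold dilution) for 16 h at 37C, 5% CO2. After the bla read, CellTiter-Glo was added and luminescence read at 30 min, room temperature.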

[3] = TOX21_p53_BLA_p4_viability: Viability Assessment in the Tox21 HCT-116 p53 Agonism Beta-lactamase Assay, Phase 4 (AID 2283597);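 note: hits lower the luminescence signal meaning cytotoxicity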
How it was run: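 HCT116 p53-bla cells (4000/well) rested 5 h at 37C, then received compounds in DMSO (217-fold dilution) for 16 h at 37C, 5% CO2. CellTiter-Glo was added after the CCF4-AM read, and luminescence was read after 30 min at room temperature.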

[4] = target: Cellular tumor antigen p53 (Homo sapiens) (UniProt P04637); assay: TOX21_p53_BLA_p5_ratio: Tox21 HCT-116 p53 Agonism Beta-lactamase Assay, Ratio, Phase 5 (AID 2283599)
How it was run: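 HCT-116 cells carrying a p53-inducible beta-lactamase reporter were seeded at 4000 cells/well and dosed after 5 h with compound in DMSO (217-fold dilution). After 16 h at 37C, CCF4-AM substrate was added for 2 h, and the 460/530 nm emission ratio was scored as gain-of-signal versus DMSO.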

[5] = TOX21_p53_BLA_p5_viability: Viability Assessment in the Tox21 HCT-116 p53 Agonism Beta-lactamase Assay, Phase 5 (AID 2283600)
How it was run: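 Cells were plated at 4000/well, rested 5 h at 37C, then given compounds in DMSO (217-fold dilution) for 16 h at 37C, 5% CO2. Following the CCF4-AM beta-lactamase read, CellTiter-Glo was added and luminescence was read after 30 min at room temperature.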

[6] = target: Cellular tumor antigen p53 (Homo sapiens) (UniProt P04637); assay: TOX21_p53_BLA_p4_ratio: Tox21 HCT-116 p53 Agonism Beta-lactamase Assay, Ratio, Phase 4 (AID 2283601)
How it was run: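 HCT116 cells carrying an inducible beta-lactamase reporter were plated at 4000 cells/well, rested 5 h, then exposed to compounds in DMSO (217-fold dilution) for 16 h at 37C. CCF4-AM substrate was loaded 2 h at room temperature; 460/530 nm emission ratio scored gain-of-signal versus DMSO.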

[7] = CCTE_Harrill_HTTr_Viability_MCF7: CCTE's 6-hour Cell Viability Assessment for the High-Throughput Transcriptomics (HTTr) Platform, in MCF-7 cells cultured in DMEM + 10% fetal bovine serum, Harrill Lab (AID 2284010; active = hit-call score of the fitted dose curve at least 0.9, where 1 is the maximum; inactive = score below 0.9)
How it was run: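 Viability measured through PI dye exclusion by high-content imaging at 6 h post-dosing.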

[8] = CCTE_Harrill_HTTr_Apoptosis_MCF7: CCTE's 6-hour Apoptosis Assessment for the High-Throughput Transcriptomics (HTTr) Platform, in MCF-7 cells cultured in DMEM + 10% fetal bovine serum, Harrill Lab (AID 2284011; active = hit-call score of the fitted dose curve at least 0.9, where 1 is the maximum; inactive = score below 0.9)
How it was run: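 MCF-7 cells in DMEM + 10% fetal bovine serum were exposed to chemicals for 6 hours over an eight-point dilution series. Caspase-3/7 activation was imaged by high content imaging with CellEvent Caspase 3/7 Green; bidirectional fitting used DMSO as baseline.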

[9] = CCTE_Harrill_HTTr_CellCount_MCF7: CCTE's Cell Proliferation Assessment for the High-Throughput Transcriptomics (HTTr) Platform, Harrill Lab (AID 2284012);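 note: count of Hoechst-stained nuclei per well by high-content imaging in MCF-7 cells; cells exposed to compound for six hours; intended direction is loss of nuclei count meaning fewer cells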
How it was run: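 Nuclei counting (Hoechst, high content imaging) in MCF-7 after a 6 h treatment at eight concentrations. Activity fitted bidirectionally, DMSO as negative control.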

[10] = target: Cellular tumor antigen p53 (Homo sapiens) (UniProt P04637); assay: TOX21_p53_BLA_p3_ratio: Tox21 HCT-116 p53 Agonism Beta-lactamase Assay, Ratio, Phase 3 (AID 2283596)
How it was run: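 HCT116 p53-bla cells (4000/well) given compound in DMSO (217-fold dilution) after 5 h, incubated 16 h at 37C. CCF4-AM substrate 2 h at room temperature; 460/530 nm emission ratio, gain fitted against DMSO.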

Measured: AC50

CCCCCCCCCCCCCCCCCCCl
inactive: [1] | [2] | [3] | [4] | [5] | [6]

CC1=CC(=O)CC(C)(C)C1(O)/C=C/C(C)=C\C(=O)O (stereo unspecified)
inactive: [1] | [2] | [3] | [4] | [5] | [6]

OC(CCN1CCCCC1)(c1ccccc1)c1ccccc1
inactive: [1] | [2] | [3] | [4] | [5] | [6]

CCSc1ccc2c(c1)N(CCCN1CCN(C)CC1)c1ccccc1S2
inactive: [1] | [2] | [3] | [4] | [6]

O=P(O)(O)OC(CO)CO
inactive: [1] | [2] | [3] | [5]

CCOc1ccc(NC(=O)OC(C)C)cc1OCC
inactive: [1] | [2] | [3] | [4] | [6]

CN1[C@@H]2CCC[C@H]1CC(NC(=O)c1nn(C)c3ccccc13)C2 (stereo partly specified)
inactive: [1] | [2] | [3] | [5]

CN(C)C(=O)CNC(=O)Cc1ccccc1
inactive: [1] | [2] | [3] | [4] | [6]

COc1ccc(NC(C)=O)cc1
inactive: [1] | [2] | [3] | [5]

O=C(O)/C=C/c1ccc(Cn2ccnc2)cc1
inactive: [1] | [2] | [4] | [5] | [6]

C=CC1CC2C=CC1C2 (stereo unspecified)
inactive: [1] | [2] | [3] | [4] | [5] | [6]

FC(F)(F)c1ccc(Cl)cc1Cl
inactive: [1] | [2] | [3] | [4] | [6]

CC(=O)Nc1c(I)c(C(=O)O)c(I)c(N(C)C(C)=O)c1I
inactive: [1] | [2] | [3] | [4] | [5] | [6]

CCc1ccccc1CC
not listed: [5] | [10]
inactive: all other assays above

NS(=O)(=O)Cc1noc2ccccc12
inactive: [1] | [2] | [3] | [4] | [6]

NC(=O)c1ncn([C@@H]2O[C@H](CO)[C@@H](O)[C@H]2O)n1
inactive: [3] | [4]
active: [1] 32.2 µM and 20.3 µM | [10] 17 µM | [4] 45.7 µM | [6] 15.6 µM

C=C(C)CC(C)(C)C
inactive: [1] | [2] | [3] | [4] | [5] | [6]

CC1(C)C(\C=C/C=C\C=C/C=C2/N(CCCCS(=O)(=O)O)c3ccc4ccccc4c3C2(C)C)=[N+](CCCCS(=O)(=O)[O-])c2ccc3ccccc3c21
inactive: [1] | [2] | [3] | [4] | [5] | [6]

CC(=O)OC(C(=O)c1ccccc1)c1ccccc1 (stereo unspecified)
inactive: [1] | [2] | [3] | [4] | [6]

NS(=O)(=O)c1ccc(NC(=O)CCC(=O)O)cc1
inactive: [1] | [2] | [3] | [4] | [5] | [6]

CC1CS(=O)(=O)CCN1N=Cc1ccc([N+](=O)[O-])o1 (stereo unspecified)
inactive: [1] | [2] | [3] | [4] | [5]

O=C(CCCCCCCCCCCCC1CCCC1)Nc1ccc(S(=O)(=O)c2ccc(NC(=O)CCCCCCCCCCCCC3CCCC3)cc2)cc1
inactive: [1] | [2] | [3] | [4] | [6]

CN(Cc1ccccc1)Cc1ccccc1
inactive: [1] | [2] | [3] | [4] | [6]

Cc1[nH]c(=O)c(C#N)cc1-c1ccc2nccn2c1
inactive: [1] | [2] | [3] | [4] | [6]

CCOC(=O)C(C)C(C)=O (stereo unspecified)
inactive: [1] | [2] | [3] | [4] | [5] | [6]

O=C(C=Cc1ccc(O)c(O)c1)O[C@@H]1C[C@](O)(C(=O)O)C[C@@H](O)[C@H]1O
inactive: [1] | [2] | [3] | [4] | [6]

Cc1cccc2sc(N)nc12
inactive: [1] | [2] | [3] | [4] | [5] | [6]

C[C@@H](CN1CC(=O)NC(=O)C1)N1CC(=O)NC(=O)C1
inactive: [1] | [2] | [3] | [5]

CC(C)CCCC(C)N (stereo unspecified)
inactive: [1] | [2] | [3] | [4] | [5] | [6]
